Results from the supplement of paper PMC12636033.
± gives the standard deviation of the averaged measurements. Over roughly 33,000 sequences, “E-score (rank enrichment, -0.5 to 0.5)” has its median near -0.0068; the highest 2% begin near 0.24. For the sample, the highest values were picked, then their nearest neighbours and some sequences at random.

Test system: muMax20 (Max(13-93) K31hArg/K57hArg, M65Nle)
Assay: PBM 8-mer E-score (E-score (rank enrichment, -0.5 to 0.5)); higher = stronger preferential binding
Method: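 Protein binding microarray (universal PBM chip covering all 10-mers in fixed probe flanks) with chemically synthesized human Max(13-93) bHLH-LZ analogs (not full-length Max) bearing noncanonical residues (hArg, Tha, Aib, Nle at 65) and aromatic Cys staples. Read-out per 8-mer (and its reverse complement): E-score (rank-based enrichment, -0.5 to 0.5) and Z-score of median probe intensity.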

Sequence | PBM 8-mer E-score
GTTATAGA | 0.21 ± 0.089
AAGGCCGT | 0.278 ± 0.095
ACTAGATC | -0.0146 ± 0.044
CTTTGATC | -0.09609 ± 0.0009
AACATAAA | 0.168 ± 0.035
ACAAAAAG | 0.125 ± 0.074
GTAAGGCA | 0.203 ± 0.12
CTATAAGC | -0.00153 ± 0.018
AAGTATAA | 0.215 ± 0.033
GAGGCAAA | 0.154 ± 0.077
ACGTGTTA | 0.321 ± 0.015
AACCCCCA | -0.337 ± 0.0059
GCGAAGCA | 0.0453 ± 0.032
GACGTTGA | 0.0147 ± 0.11
ACGTGTAC | 0.233 ± 0.056
ATTGTATA | 0.131 ± 0.13
CGATGCAG | -0.0636 ± 0.022
AGCTCGTG | 0.0196 ± 0.019
ATGTGTGA | 0.192 ± 0.13
ATCCCTGG | -0.185 ± 0.058
AAGTCTTC | 0.0741 ± 0.052
CCGAGTAA | -0.0803 ± 0.014
AACGAATT | 0.236 ± 0.0088
AGACGGAT | 0.0634 ± 0.17
ACTCGCGG | -0.0552 ± 0.016

Sequence | PBM 8-mer E-score
CAGCTAAC | -0.15 ± 0.12
GATGTACC | 0.0595 ± 0.065
AATCCTGA | -0.167 ± 0.053
AATATATT | 0.244 ± 0.0097
AATACACG | 0.256 ± 0.027
ACACGCGC | 0.0651 ± 0.19
ATCATGAG | 0.111 ± 0.046
AAAAAAAG | 0.178 ± 0.016
GCAGGGCC | -0.171 ± 0.013
AAAAAACC | 0.2 ± 0.036
AAATGTAC | 0.238 ± 0.048
GACATGTA | 0.24 ± 0.067
TAATCGTA | 0.162 ± 0.0019
CCTAAATA | 0.123 ± 0.022
CACGTGGA | 0.459 ± 0.037
CTATCTAA | 0.0704 ± 0.073
TAACAATA | 0.257 ± 0.033
AAATAACA | 0.204 ± 0.018
ACCGCGTA | 0.0588 ± 0.11
CACATACG | 0.0977 ± 0.026
ACCTAGCG | -0.048 ± 0.057
ATCTCCGG | -0.11 ± 0.16
AAGGATAT | 0.247 ± 0.062
ATCTACTC | -0.0945 ± 0.036
ATATAAGA | 0.262 ± 0.064

Sequence | PBM 8-mer E-score
GTTGGTAA | 0.0564 ± 0.03
CTATTATA | 0.0941 ± 0.095
ACCCCGAG | -0.142 ± 0.045
CTAGCGAC | -0.0457 ± 0.095
CCGTGAGA | -0.189 ± 0.067
CCATCATA | 0.0385 ± 0.12
AAGTATAC | 0.259 ± 0.043
AGCACATG | 0.266 ± 0.049
AAATAATC | 0.0578 ± 0.046
AAAAGACA | 0.237 ± 0.011
ACTATTAG | -0.0835 ± 0.051
ATATTGAA | 0.161 ± 0.022
ATGATATG | 0.21 ± 0.12
AGCATTAT | 0.262 ± 0.048
ATCATGAT | 0.289 ± 0.0047
AACTCCTT | 0.132 ± 0.07
GTTAGAAC | -0.0507 ± 0.042
AATATTAG | 0.175 ± 0.04
CACGCGAA | 0.0636 ± 0.033
AACTTCTT | 0.155 ± 0.031
CACAGGTG | -0.0404 ± 0.033
ACGTGGAC | 0.27 ± 0.08
AGCATAAA | 0.158 ± 0.013
CAAGAACA | -0.0329 ± 0.2
CGTATTTA | 0.248 ± 0.068

Sequence | PBM 8-mer E-score
ATCCCGCG | -0.0553 ± 0.1
CACATGGG | 0.181 ± 0.052
TCATGCAA | 0.277 ± 0.021
CTGTATTA | 0.129 ± 0.013
CGATATTC | -0.032 ± 0.1
GCATTGCA | 0.14 ± 0.028
GAAACAAC | 0.00284 ± 0.071
AGTACTAT | -0.0269 ± 0.035
AAATCAAA | 0.2624 ± 0.00016
AGACGTGC | -0.0738 ± 0.042
AGGCACGA | 0.109 ± 0.032
CTACCAAC | 0.118 ± 0.079
CCGTGTCG | -0.1658 ± 0.00081
CGTATCTA | -0.0745 ± 0.11
ACTATTAC | 0.0842 ± 0.022
CATAATTA | 0.237 ± 0.031
CTCTAACC | -0.0244 ± 0.061
CTATAAGA | 0.0354 ± 0.00038
CAAGAAAC | 0.177 ± 0.047
ACTTTTGC | 0.0617 ± 0.018
CCCCGAAA | -0.0496 ± 0.15
GCATTTAA | 0.0477 ± 0.11
AATAGTAG | 0.0461 ± 0.02
CAATGATG | -0.00417 ± 0.0019
GTACGATA | 0.163 ± 0.033

Sequence | PBM 8-mer E-score
AAAAACCA | 0.244 ± 0.0092
CCTGTGAC | -0.0438 ± 0.0042
TCAATACA | 0.18862 ± 0.00013
ATAACACG | 0.251 ± 0.014
CACATGAA | 0.219 ± 0.014
GATTATTA | 0.118 ± 0.064
CTGTGTGA | 0.134 ± 0.012
ACATAAGA | 0.174 ± 0.014
AAAAGCAC | 0.162 ± 0.061
TAAAACCA | 0.131 ± 0.048
ATTCGACG | 0.0309 ± 0.1
CACGCGGG | 0.154 ± 0.086
TAACTTGA | 0.033 ± 0.066
ACCGACCA | 0.0471 ± 0.002
ACATGTAG | 0.255 ± 0.05
TCATCTCA | -0.000685 ± 0.13
AGGGTTTC | -0.0163 ± 0.01
GCCCCAAC | 0.167 ± 0.046
GTTCTTGA | 0.0649 ± 0.045
CTATATTC | 0.262 ± 0.052
GCAGATGA | 0.0628 ± 0.064
ACACGCGT | 0.238 ± 0.014
CGGGGCGA | -0.112 ± 0.037
AGATGTGA | 0.11 ± 0.04
ACGTGTCT | 0.326 ± 0.036

Sequence | PBM 8-mer E-score
AGCCTATC | 0.0159 ± 0.029
ACAGGCCT | -0.0825 ± 0.039
GACATCCC | -0.00641 ± 0.062
AAATACTA | 0.193 ± 0.081
TAATATTA | 0.337 ± 0.011
AAAAAGGC | 0.218 ± 0.093
AACGGCTG | -0.184 ± 0.1
ATCGCGCG | 0.0373 ± 0.16
CGGATGCC | -0.075 ± 0.079
GTGAGCGA | -0.125 ± 0.059
AATCACGA | 0.00734 ± 0.13
CATACCAG | 0.0299 ± 0.094
ACATGTGG | 0.335 ± 0.035
AATTTATA | 0.247 ± 0.059
ACATTTGG | 0.0453 ± 0.092
CTACAAGC | -0.0802 ± 0.066
CATGATTC | 0.0292 ± 0.013
AATATATA | 0.235 ± 0.04
CTTAATAA | 0.0902 ± 0.011
CGAGGGAG | 0.0101 ± 0.048
ATACTTTG | 0.107 ± 0.036
CTACTAAG | -0.0701 ± 0.18
CTGGCCTC | -0.191 ± 0.03
AACTTATG | 0.0994 ± 0.081
ACGCTAAG | -0.149 ± 0.038

Sequence | PBM 8-mer E-score
GACAAATA | 0.0845 ± 0.063
GTGGTAAC | 0.102 ± 0.049
AGTATTTA | 0.222 ± 0.019
AATAATGA | 0.269 ± 0.062
CCGGCCCG | -0.259 ± 0.054
AAGCATGT | 0.218 ± 0.064
ATATTCAT | 0.287 ± 0.04
CCCACGCA | -0.043 ± 0.11
ACAATGCG | 0.0438 ± 0.031
TCATGAGA | 0.111 ± 0.0016
CTAGGTGA | 0.108 ± 0.032
ATCTCAGC | -0.206 ± 0.11
ATGCGCAT | 0.295 ± 0.03
AACTACGA | 0.0584 ± 0.13
CGTAAATA | 0.0359 ± 0.08
CGCACCAG | -0.0279 ± 0.043
GTGACAAA | 0.0325 ± 0.033
ATTATTAG | 0.247 ± 0.061
AGTAGTAA | 0.151 ± 0.057
GTTTCCTA | 0.307 ± 0.033
GTATTAAA | 0.178 ± 0.049
ATCCTAAG | -0.054 ± 0.025
CCAATGAG | -0.095 ± 0.001
TGTGCACA | 0.221 ± 0.046
AGTTATAC | 0.143 ± 0.075
